tim10-1 inh = tim10-1 yeast growth inhibition. inhibition, % at 20 µM. S. cerevisiae tim10-1 ts strain growth, BacTiter-Glo, 24 h. AID 463190. 2.2% of 330,000 active;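 active = inhibition of at least 40%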;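 also: mutant grown at 25 °C; 0% = DMSO wells with yeast and 100% = wells holding no yeast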
TIM10 inh = TIM10 yeast growth inhibition | S. cerevisiae TIM10 strain growth, BacTiter-Glo luminescence, 24 h | inhibition, % at 10 µM | 1.4% of 330,000 active | AID 463195;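 active = inhibition of 40% or more at the single tested concentration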;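 also: wild-type TIM10 isogenic control strain grown at permissive 25 °C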
NLRP3 yeast inh = blocks the NALP3 inflammasome reconstituted in yeast; Yeast reconstituted NLRP3/ASC/caspase-1, beta-gal luminescence, 24 h; inhibition, % at 10 µM; 0.39% of 330,000 active; AID 2825;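 active = inhibition of 50% or more; inactive = inhibition below 50%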;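 also: plate controls were induced DMSO wells for no effect and uninduced yeast grown without galactose for full effect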
PfHsp90 yeast 2 = growth inhibition of yeast expressing Plasmodium Hsp90. inhibition, % at 9.4 µM. S. cerevisiae expressing PfHsp90, BacTiter-Glo ATP, 48 h; yeast lacking PDR1 and PDR3 efflux regulators. AID 504621. 0.32% of 310,000 active;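 active = every replicate shows inhibition above about 80%, whatever the replicate mean, limit read from the data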;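 also: 0% = DMSO neutral controls and 100% = 20 µM radicicol positive controls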
tim23-1 inh = growth inhibitors of tim23-1 mutant yeast; S. cerevisiae tim23-1 growth, BacTiter-Glo luminescence, 24 h; inhibition, % at 20 µM; 1.3% of 330,000 active;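 active = growth inhibition of the mutant yeast at or above 50%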;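 also: temperature-sensitive mutant grown at 25 °C; plate controls were DMSO-treated mutant yeast for no effect and medium wells lacking yeast for full effect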
tim10-1 confirm = tim10-1 yeast growth inhibition, confirmed. shares compounds with tim10-1 inh. S. cerevisiae tim10-1 ts strain growth, BacTiter-Glo, 24 h. inhibition, % at 20 µM. 56% of 7,400 active. AID 463213;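 active = inhibition of yeast growth at or above a set limit in either of two repeat tests at 20 µM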;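 also: tim10-1 mutant grown at permissive 25 °C to find synthetic lethal compounds; 0% = DMSO yeast wells and 100% = medium wells without yeast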
Numbers without * were called inactive. Only some compounds are listed: those with a hit (about 3.7% of all), similar ones and a draw of the others.

For CN(C(=O)c1cccc(Nc2ccc(-c3ccc4c(c3)OCCO4)nn2)c1)C1CCCCC1 the results were tim10-1 inh 13, TIM10 inh 19, NLRP3 yeast inh 15, PfHsp90 yeast 2 5 and tim23-1 inh 21.
For O=C(Nc1ccccc1N1CCN(C(=O)c2ccc(Cl)cc2)CC1)c1ccc([N+](=O)[O-])o1 the results were tim10-1 inh 44*, TIM10 inh 11, NLRP3 yeast inh 27, PfHsp90 yeast 2 -8, tim23-1 inh 30 and tim10-1 confirm 24.
`O=C(NC(=S)NNC(=O)c1ccco1)c1ccc(Br)cc1` gave tim10-1 inh 41*, TIM10 inh 9, NLRP3 yeast inh 24, PfHsp90 yeast 2 3, tim23-1 inh 7 and tim10-1 confirm 29.
Screening Cc1nn(-c2cccc(Cl)c2)c2c1C(c1ccncc1)C(C#N)=C(N)O2 (stereo not given) returned tim10-1 inh 36, TIM10 inh 28, NLRP3 yeast inh 9 and tim23-1 inh 15.
`Cc1ccc(C(=O)CCC(=O)OCC(=O)N2CCN(S(=O)(=O)c3ccc(C)cc3C)CC2)cc1` gave PfHsp90 yeast 2 3.
For CCCCC(=O)NC(=S)Nc1cccc(Cl)c1N1CCCCC1 the results were tim10-1 inh 24, TIM10 inh 14, NLRP3 yeast inh -9, PfHsp90 yeast 2 -43 and tim23-1 inh 9.
Cc1noc(C)c1CSCC(=O)Nc1nc(-c2ccc(F)c(F)c2)cs1 was read as tim10-1 inh 40*, TIM10 inh 36, NLRP3 yeast inh 22, PfHsp90 yeast 2 -6, tim23-1 inh 25 and tim10-1 confirm 29.
For O/N=C(\c1ccc(Cl)cc1Cl)c1ncc(C(F)(F)F)cc1Cl the results were tim10-1 inh 40, TIM10 inh 39, NLRP3 yeast inh -18, PfHsp90 yeast 2 5, tim23-1 inh 27 and tim10-1 confirm 50*.
Screening CCOC(=O)c1c(C)[nH]c2cc(Br)c(O)cc12 returned tim10-1 inh 23, TIM10 inh 25, NLRP3 yeast inh -3 and tim23-1 inh 27.
`CCCc1cc(C(=O)NNC(=S)NCc2ccccc2)cs1` gave tim10-1 inh 44*, TIM10 inh 34, NLRP3 yeast inh 15, PfHsp90 yeast 2 39, tim23-1 inh 17 and tim10-1 confirm 29.
For Cc1ccc(C(=O)O/N=C(\N)c2cccc([N+](=O)[O-])c2)cc1 the results were tim10-1 inh 52*, TIM10 inh 39, NLRP3 yeast inh 20, PfHsp90 yeast 2 4, tim23-1 inh 25 and tim10-1 confirm 72*.
For CCOP(=O)(NC12CC3CC(CC(C3)C1)C2)NC12CC3CC(CC(C3)C1)C2 the results were tim10-1 inh 40*, TIM10 inh 26, NLRP3 yeast inh 15, PfHsp90 yeast 2 3, tim23-1 inh 25 and tim10-1 confirm 28.
`Cc1nn(Cc2c(F)c(F)c(F)c(F)c2F)c(C)c1NC(=O)c1ccc(COc2ccccc2Cl)o1` gave tim10-1 inh 46*, TIM10 inh 38, NLRP3 yeast inh 1, tim23-1 inh 30 and tim10-1 confirm 32*.
`Cc1cc(C)c(NC(=O)CN2CCC(NC(=O)NC3CCCCC3)CC2)c(C)c1` gave tim10-1 inh 12, TIM10 inh 5, NLRP3 yeast inh 9 and tim23-1 inh 1.
`CCCCc1ccc(NS(=O)(=O)c2cccs2)cc1` gave tim10-1 inh 41*, TIM10 inh 33, NLRP3 yeast inh 27, tim23-1 inh 41 and tim10-1 confirm 17.
Screening CC(=O)c1ccc(N2CCC(c3cc(-c4ccc(Cl)cc4Cl)n[nH]3)CC2)c([N+](=O)[O-])c1 returned tim10-1 inh 44*, TIM10 inh 36, NLRP3 yeast inh 13, tim23-1 inh 16 and tim10-1 confirm 22.
For COc1ccc(CC(=O)OCC(=O)Nc2ncc(Cl)c(C)c2Cl)cc1 the results were tim10-1 inh 43*, TIM10 inh 8, NLRP3 yeast inh 14, tim23-1 inh 40 and tim10-1 confirm 30*.
`O=C(Oc1ccccc1O)c1cccc2ccccc12` gave tim10-1 inh 47*, TIM10 inh 21, NLRP3 yeast inh 39, tim23-1 inh 43 and tim10-1 confirm 34*.
CCOC(=O)C1(CCCc2ccccc2)CCN(Cc2nccn2CC)CC1 was read as tim10-1 inh 41*, TIM10 inh 26, NLRP3 yeast inh 27, PfHsp90 yeast 2 3, tim23-1 inh 18 and tim10-1 confirm 30.
For CCOC(=O)CSc1nc2ccc(N3CCOCC3)cc2c(=O)n1Cc1ccccc1 the results were tim10-1 inh 30, TIM10 inh 17, NLRP3 yeast inh -4, PfHsp90 yeast 2 13 and tim23-1 inh 24.
For CN1CCN(S(=O)(=O)c2ccc3c(c2)NC(=O)CS3)CC1 the results were tim10-1 inh -18, TIM10 inh 6, NLRP3 yeast inh 2, PfHsp90 yeast 2 -7 and tim23-1 inh 2.
`CCOC(=O)N1CCN(c2c(F)cc3[nH]c(=S)[nH]c3c2Br)CC1` gave tim10-1 inh 57*, TIM10 inh 23, NLRP3 yeast inh 24, PfHsp90 yeast 2 17, tim23-1 inh 35 and tim10-1 confirm 29.
Screening COc1ccc(N2C(=O)c3ccccc3C(C)(C)C2=O)cc1 returned tim10-1 inh 23, TIM10 inh 27, NLRP3 yeast inh 15, PfHsp90 yeast 2 -7 and tim23-1 inh 45.
CCN(CC)S(=O)(=O)c1cccc(-c2nnc(SC(C)C#N)n2Cc2ccccc2)c1 (stereo not given) was read as tim10-1 inh 19, TIM10 inh 22, NLRP3 yeast inh 10, PfHsp90 yeast 2 -3 and tim23-1 inh 23.
Screening CCCC[C@@H]1CNC(=S)N1CCC12CC3CC(CC(C3)C1)C2 returned tim10-1 inh 42*, TIM10 inh 10, NLRP3 yeast inh 21, PfHsp90 yeast 2 0, tim23-1 inh 36 and tim10-1 confirm 16.
Screening CC(=O)c1ccc(OC(=O)Cc2cccc3ccccc23)cc1 returned tim10-1 inh 46*, TIM10 inh 31, NLRP3 yeast inh -20, PfHsp90 yeast 2 -1, tim23-1 inh 43 and tim10-1 confirm 36*.
`COc1ccc(Nc2nc(N)c([N+](=O)[O-])c(NCCO)n2)cc1` gave tim10-1 inh 9, TIM10 inh 16, NLRP3 yeast inh 10 and tim23-1 inh 18.
Screening COc1ccc(NC(=O)COc2ccc(/C=C/c3cc[n+](C)cc3)cc2OC)cc1 returned tim10-1 inh 0, TIM10 inh -10, NLRP3 yeast inh -17, PfHsp90 yeast 2 4 and tim23-1 inh -21.
C/C(=N\NC(=S)Nc1c(C)cccc1C)c1ccc(OC(F)F)cc1 was read as tim10-1 inh 43*, TIM10 inh 32, NLRP3 yeast inh 15, PfHsp90 yeast 2 -13, tim23-1 inh 17 and tim10-1 confirm 41*.

Screening results as filed in PubChem.
